HCMV antiviral: blocks human cytomegalovirus replication. HFF cells, HCMV-luciferase reporter, 72 h; hits give low values. activity change, negative = inhibition, % at 57.5 µM. 410,000 compounds, 4.5% hits. AID 1259415; in the data active means activity change below about -60%; inconclusive means no clear call, values can overlap the other calls; inactive means above about -39%
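Cell-based, HFFs, 1000 cells/well, 16 h 37C; cpds in DMSO + HCMV-luc, MOI 1 PFU/cell; 72 h 37C; OneGlo luminescence after 5 min RT; norm. to buffer vs Salinomycin 10uM.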
FMDV antiviral: blocks foot and mouth disease virus | FMDV antiviral cell-based qHTS | Potency, µM (titrated, usually from 57.9 µM), for inactives: at the highest dose activity change, negative = inhibition, most hits filed as inhibitors | 410,000 compounds, 1.2% hits | AID 1159524; calls by dose curve; tested in HEK293T cells; further: read-out not given here; potency means the concentration at half of the fitted maximal effect; nearly all actives have a fitted effect of over 45% in size
FBPA Giardia inh: inhibitors of Giardia lamblia fructose-1,6-bisphosphate aldolase; purified Giardia FBPA; Potency, µM (series often up to 59.6 µM), inactives show at the highest dose activity, negative = inhibition, most hits filed as inhibitors; 290,000 compounds, 0.71% hits; A8B2U2; further: potency means the concentration at half of the fitted maximal effect; nearly all actives have a fitted effect of over 55% in size
Target sequence (A8B2U2 whole entry, looked up): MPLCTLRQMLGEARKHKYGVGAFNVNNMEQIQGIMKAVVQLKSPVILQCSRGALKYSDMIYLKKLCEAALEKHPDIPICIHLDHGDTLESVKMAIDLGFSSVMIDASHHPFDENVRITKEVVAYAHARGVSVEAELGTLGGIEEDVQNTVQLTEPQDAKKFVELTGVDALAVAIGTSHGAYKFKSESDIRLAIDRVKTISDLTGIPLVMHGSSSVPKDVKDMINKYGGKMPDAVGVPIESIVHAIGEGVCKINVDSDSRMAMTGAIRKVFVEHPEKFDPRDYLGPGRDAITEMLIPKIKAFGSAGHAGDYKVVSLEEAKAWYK
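Giardia FBPA (40 nM reagent) was preincubated 10 min at RT with compound (up to 57.5 uM final), then substrate plus GAPDH/TPI/NAD/arsenate coupling system with diaphorase/resazurin was added; resorufin fluorescence (525/598 nm) was read after 20 min.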
TbPYK inhibitor: T. brucei pyruvate kinase inhibition; TbPYK enzyme, Kinase-Glo Plus ATP luminescence, 45 min; Potency, µM (series often up to 76.8 µM), for inactives: top-dose activity, negative = inhibition, hits mostly inhibitors; 410,000 compounds, 0.12% hits; AID 624173; Q57TT1; further: potency means the concentration at half of the fitted maximal effect; nearly all actives have a fitted effect of over 50% in size
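ADP (130 uM final) triggers the TbPYK reaction after compound addition; incubation is 45 min at room temperature. Kinase-Glo Plus is then added and luminescence imaged. Normalized data are fitted to concentration-effect curves.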
Sm TGR inh: blocks Schistosoma mansoni thioredoxin glutathione reductase | Q962Y6 | purified TGR, DTNB reduction, TNB absorbance 405 nm | Potency, µM (highest dose often 114 µM), for the others: at the highest dose activity change, negative = inhibition, hits mostly inhibitors | 360,000 compounds, 3% hits | AID 485364; further: potency means the concentration at half of the fitted maximal effect; nearly all actives have a fitted effect of over 60% in size
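First, TGR (20 nM dispensed) and NADPH were mixed with compound. Second, a 15 min room-temperature incubation followed. Third, further NADPH and then DTNB were added to start the reaction. Finally, TNB absorbance was monitored kinetically.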
RE007 growth inh: less growth of the S. pombe RE007 Vpr strain | Potency, µM (top dose mostly 92.2 µM), inactives show top-dose activity change, negative = less growth, usual class: inhibitors | S. pombe RE007 Vpr strain, BacTiter-Glo ATP luminescence, 24 h | 360,000 compounds, 0.21% hits; active means well fitted falling curve with a large enough effect; inconclusive means small, poorly fitted or top-dose-only effect; inactive means no such curve, though single readings can be large or run the other way; further: potency means the concentration at half of the fitted maximal effect; nearly all actives have a fitted effect of over 50% in size
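Fission yeast strain RE007, carrying one chromosomally integrated HIV-1 vpr copy, was seeded at OD 0.01 in PMG+AL medium with 23 nL pinned compound. After 24 h at 30 °C and 99% humidity, viability was read by BacTiter-Glo luminescence.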
* hit, by the source's call; ? = inconclusive; · = no result given; [ ] = dose if it differs, or a comment. Only some compounds are listed: those with a hit (about 7.7% of all), similar ones and a draw of the others. Unless noted, the call rests on the fitted dose curve; in most records, active means well fitted curve in the direction sought with a large enough effect; inconclusive means small, poorly fitted or top-dose-only effect, or another doubt; inactive means no such curve, though single readings can be large; an effect the other way counts as inactive or inconclusive. On the % scale 0 is the no-effect control and ±100 the full control effect.

SMILES	HCMV antiviral	FMDV antiviral	FBPA Giardia inh	TbPYK inhibitor	Sm TGR inh	RE007 growth inh
Cc1ccc2[nH]c(=O)c(C(c3nnnn3Cc3ccccc3)N3CCc4ccccc43)cc2c1 (stereo not given)	8	-10%	?	-24%	20µM*	7%
O=C(C1CCC(C(=O)N2CCCCC2)CC1)N1CCCCC1 (stereo not given)	-61*	-27%	1%	-9%	-15%	9%
CCc1ccc2oc(C(=O)NCC(c3ccc(Cl)cc3)N3CCOCC3)c(C)c2c1 (stereo not given)	8	-19%	·	1%	-1%	·
CCCC(=O)Nc1cc(-c2nc3cccnc3s2)ccc1C	48	7%	·	-4%	5%	·
COc1ccc(Cl)cc1NC(=O)c1c(NCc2cccnc2)sc2c1CCCC2	2	-6%	·	?	20µM*	·
N#C/C(=C\c1ccccc1)c1ccccn1	2	53%	3%	-2%	-7%	-24%
O=C(Nc1cccnc1)c1ccc(Cl)c(S(=O)(=O)N2CCc3ccccc32)c1	?	-22%	-4%	-2%	2%	-13%
NC(=O)Nc1cc(-c2cccc(F)c2)sc1C(=O)N[C@H]1CCCNC1	·	·	·	0%	·	·
NC(=S)N/N=C/c1ccc2cccc(OCc3ccccc3)c2n1	-68*	-22%	-8%	-11%	29%	1%
COc1ccc(NC(=O)C2Cc3ccccc3CN2C(=O)c2ccco2)cc1 (stereo not given)	1	62%	·	-2%	?	-18%
CC1=CC(C)CC(C)OC(=O)CC(c2ccc(O)cc2)NC(=O)C(Cc2c(Br)[nH]c3ccccc23)N(C)C(=O)C(C)NC(=O)C(C)C1 (stereo not given)	-98*	-27%	·	-3%	·	9%
Cc1ccc(CNCC2CCCO2)s1 (stereo not given)	21	1%	-4%	-3%	0%	-5%
CCN1CCN(C(=O)CS(=O)Cc2nc(-c3ccc(OC)cc3)oc2C)CC1 (stereo not given)	9	-25%	2%	1%	?	-3%
CC1(C)OC(=O)C2=C(CC(CCc3ccccc3)OC2c2cccc(C(F)(F)F)c2)O1 (stereo not given)	23	·	·	·	·	·
O=C(/C=C/c1ccco1)N1CCC(Cc2ccccc2)CC1	31	32%	-3%	-18%	20µM*	12%
COc1ccc(-n2c(NCCN(C)C)nc3sc4c(c3c2=O)CCCCC4)cc1	-107*	-29%	2%	-3%	-10%	18%
CC(=O)c1cc(-c2ccccc2)n(CCC(=O)NC(C)c2ccccc2)c1C (stereo not given)	?	-3%	·	0%[15.4 µM]	5%	·
COc1ccc(N2CCC(CNC(=S)Nc3ccc(C)cc3C)C2)cc1 (stereo not given)	-18	-17%	?	8%	-2%	1%
Cc1cccc(NC(=S)NCCc2ccccc2)n1	-72*	21%	?	-10%	?	-16%
Cc1c(C(=O)NCC2COCCO2)cnn1-c1ncc2c(n1)-c1ccccc1CC2 (stereo not given)	·	27%	·	·	·	·
Cc1ccccc1NC(=O)c1nc(S(C)(=O)=O)ncc1N(Cc1ccco1)Cc1sccc1C	-20	-23%	·	2%	-2%	·
COc1cccc(CNc2ncnc3cc(OC)c(OC)cc23)c1	21	?	-1%	-7%	1%	-1%
CC(=O)OCC(CO)OC(C)=O (stereo not given) (tested in a mixture with another compound)	·	·	-3%	·	·	·
COc1ccc(OC)c(NC(=O)C2CCN(S(=O)(=O)c3ccc4c(c3)CCCC(=O)N4)CC2)c1	-7	-14%	·	5%	5%	·
O=C(CNc1cccc2ccccc12)N/N=C/c1ccc[nH]1	-68*	-7%	-2%	-2%	3%	10%
SMILES	HCMV antiviral	FMDV antiviral	FBPA Giardia inh	TbPYK inhibitor	Sm TGR inh	RE007 growth inh
CCOC(=O)CC(NC(=O)C(Cc1ccc(N(CCCl)CCCl)cc1)NC(C)=O)C(=O)OCC (stereo not given)	-92*	-30%	?	-28%	-4%	-12%
Fc1ccc(CNC(=S)Nc2cccc(C(F)(F)F)c2)cc1	-36	-49%	2%	-4%	-14%	11%
Cc1cc(C)cc(-n2ccnc(NCCc3ccccc3)c2=O)c1	22	19%	·	-1%	8%	·
COc1ccc(C2CC(=O)N3CN(Cc4ccco4)CSC3=C2C#N)cc1 (stereo not given)	0	-5%	?	?	40µM*	-7%
Cc1nn(Cc2ccc(C(=O)Nc3ccccc3C(F)(F)F)o2)c(C)c1Br	-10	-3%	1%	·	-8%	6%[3.69 µM]
C=CCNC(=O)c1ccc(-c2ccc([N+](=O)[O-])cc2)o1	?	47%	-1%	-13%	18µM*	-3%
COc1ccc(C)cc1NC(=O)CSc1nnc(COc2ccc(Cl)cc2)n1Cc1ccco1	-84*	-28%	9%	-1%	?	5%
Cn1cc(C=CC(=O)O)c2nccnc21	-62*	-8%	·	-2%	·	3%
COc1ccc(/C(O)=C2/C(=O)C(=O)N(CCN3CCOCC3)C2c2ccccn2)cc1 (stereo not given)	6	43%	?	-9%	22µM*	-1%
COCCN(CCOC)S(=O)(=O)c1ccc(C(=O)Nc2sc3c(c2C(=O)OC)CCN(C)C3)cc1	-19	0%	·	0%	5%	·
O=[N+]([O-])c1ccc(N2CCCCC2)cc1SCCO	-13	-10%	0%	-17%	13%	-4%
C[C@]12CC[C@H]3c4ccc(OC[C@H]5CO5)cc4CC[C@H]3[C@H]1CC[C@@H]2O	·	·	1%[12.9 µM]	·	·	·
COC1(OC)C(/C=C/c2ccc(C)cc2)C(C#N)(C#N)C1(OC)OC (stereo not given)	2	22µM*	·	0%	·	-6%
OC1(c2ccc(Cl)cc2)CCN(Cc2cn[nH]c2-c2ccc(F)cc2)CC1	-78*	-18%	-2%	3%	0%	16%
Cc1ccccc1CCNC(=O)c1ccc2c(c1)nc1n2CCOC1	102	-26%	·	-11%	12%	·
O=C1NC(=O)C(=Cc2ccc(Sc3ccccc3)o2)C(=O)N1	124	22µM*	-19%	40µM*	50µM*	0%
CC1(C)CC(=O)C(=CN2CCOCC2)C(=O)C1	-8	-1%	1%	-12%	7.1µM*	0%
CCOC(=S)SCC(=O)Nc1nc(-c2ccc(Br)cc2)cs1	-100*	?	0%	1%	8%	21%
O=C(/C=C/Nc1ccccc1)c1ccccc1	16	-30%	-4%	-22%	98%	?
